PriA SSB inh = inhibitors of Klebsiella pneumoniae PriA binding to SSB C-terminal tail, primary screen, biochemical, AlphaScreen. PriA–SSB C-terminal tail interaction (Klebsiella pneumoniae). AlphaScreen SSBct-PriA binding, biotinylated peptide. inhibition, % at 33 µM. actives 0.6% (n = 430,000); in the data active = inhibition mostly above about 37%, no sharp cut-off; inactive = mostly below about 20%;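 note: plate controls were negative control peptide for no effect and reference peptide for full effect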
CCHF vOTU inh = CCHFV vOTU protease inhibitors, primary screen, biochemical, Pep-AMC substrate, fluorescence | Crimean-Congo hemorrhagic fever virus L polyprotein viral ovarian tumor (vOTU) protease … | inhibition, % at 11.5 µM | actives 0.55% (n = 370,000); in the data active = inhibition above about 30%; note: 0% = vehicle wells with enzyme and 100% = no enzyme wells
Mtb hypoxia inh = PubChem AID 1159583. M. tuberculosis hypoxia-regulated fluorescent reporter, fluorescence. fluorescence inhibition, % (no concentration beside the values). actives 0.1% (n = 300,000); in the data active = fluorescence inhibition mostly above about 23%, no sharp cut-off; inactive = mostly below about 17%
RN4220 kill = growth inhibition of S. aureus RN4220, primary screen, OD600. inhibition, % (test concentration not listed). AID 1259311, 2017. actives 0.33% (n = 330,000). 16 h; in the data active = inhibition above about 85%;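 note: plate controls were untreated cells for no effect and reference antibiotic for full effect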
Sa ugtP lethal = growth inhibition of ugtP-null S. aureus, primary screen, RN4220 ugtP deletion, OD600 | 16 h | growth inhibition, % (no concentration beside the values) | actives 0.54% (n = 330,000); in the data active = growth inhibition above about 68%;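 note: plate controls were untreated wells for no effect and antibiotic for full effect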
* marks the source's active call; other numbers are inactive results; . = no result given; ! = not confirmed by another sample. This is a sample that favours compounds with a hit; in the whole collection about 1.4% have one here.

SMILES	PriA SSB inh	CCHF vOTU inh	Mtb hypoxia inh	RN4220 kill	Sa ugtP lethal
O=C(CCc1ccccc1O)NN=Cc1ccc(Sc2cccc3cccnc23)o1	94*	.	5	-3	-5
O=C(c1nnsc1S(=O)c1ccc(Cl)cc1)N1CCOCC1 (centres undefined)	-21	4	.	95*	101*
COc1ccc(-c2cnc(SCC(=O)Nc3nc(C(C)(C)C)cs3)n2Cc2ccco2)cc1	25	16	-11	1	-6
O=C(Nc1nc(-c2ccccn2)cs1)c1cccc(F)c1	120*	.	.	.	.
CCCN1CCCc2cc(CCNC(=O)C(=O)Nc3ccon3)ccc21	56*	.	.	.	.
COc1ccc(Nc2nc3ccc(OC)cc3s2)cc1	38*!	0	-6	19	7
COc1ccc(-c2cc(=O)n(-c3nc4ccccc4[nH]3)[nH]2)cc1	40*	-32	9	42	-14
CCCCCc1ccc(OCCCC[n+]2ccccc2)c(CCCCC)c1	-1	.	.	101*	93
COCC1=C(C(=O)OC(C)OC(=O)OC(C)C)N2C(=O)C(NC(=O)C(=NOC)c3csc(N)n3)C2SC1 (centres undefined)	.	.	4	68	43
C[n+]1c2n(c3ccccc31)N=C(c1ccccc1)CS2	2	10	11	1	-2
CC(CS(=O)(=O)c1ccccc1)=NO	-15	.	4	5	9
CN1CC2C3C(=O)N(Cc4ccccc4)C(=O)C3[C@](C)(C1=O)N2C(=O)c1ccc(C(F)(F)F)cc1 (some centres undefined)	.	.	13	5	4
CN(C)c1cccc(C(=O)N2CCCC[C@H](c3ccc(F)cc3)C2)c1	57*	.	.	.	.
CCC(=O)Nc1ccc(C)cc1C	-9	.	.	.	.
CCc1c(C)c(C#N)c2[nH]c3ccccc3n2c1=S	7	-9	2	93*	92*
O=S(=O)(Cc1ccccc1Cl)NCCN1CCN(c2ccc(F)cc2)CC1	-8	.	.	.	.
COc1ccc(C=NN=C2NC(=O)C(CC(=O)O)S2)cc1OCc1ccc(Cl)cc1 (centres undefined)	-5	.	.	.	.
CC(C)S(=O)(=O)c1cccc(C(=O)N2CC(=O)Nc3ccccc32)c1	3	.	.	.	.
CCOC(=O)C(=CC=C1Sc2ccccc2N1CC)C(C)=O	.	.	-28	8	0
CCCCCCCCCCSCc1ccc(O)c2ncccc12	57	.	.	.	.
Cc1csc(NC(=O)CSc2nnc(CNC(=O)c3cccc(C(F)(F)F)c3)o2)n1	-2	.	.	.	.
Cc1ccc(C)c(N=Nc2nc3ccccc3n2C)c1	5	2	-3	8	-19
Cc1nc2sccn2c1C(=O)O	-1	.	.	.	.
Cn1cnc(S(=O)(=O)N2CC(S(=O)(=O)c3ccc(Cl)cc3)C2)c1	-15	.	.	.	.
COc1cc2nc(C3CCC3)nc(N3CCN(c4ccccc4OC)CC3)c2cc1OC	39*	6	12	4	5
SMILES	PriA SSB inh	CCHF vOTU inh	Mtb hypoxia inh	RN4220 kill	Sa ugtP lethal
CC(=NN1CCN(Cc2ccccc2Cl)CC1)c1ccc([N+](=O)[O-])cc1	38*	.	.	.	.
C(#Cc1ccccc1)C[N+]1(CC#Cc2cccc3ccccc23)CCCC1	8	22	19	88	98*
O=C(Cc1ccc(NC(=O)c2cccc(C(F)(F)F)c2)cc1)NC1CC1	-17	.	.	.	.
Cc1csc(NC(=O)c2cccn2C)n1	8	10	9	7	14
NNc1nccc(Nc2ccccc2C(=O)O)n1	59*	14	0	1	-3
COc1ccc(-c2nc(C#N)c(N3CCOCC3)o2)cc1	54*	.	.	.	.
CCOc1ccc(C=NNC(=O)CSc2ccccn2)cc1O	.	.	-2	-3	4
COc1ccc(S(=O)(=O)Nc2ccc(O)c3ccccc23)cc1	11	82*	5	13	-1
C=CCn1c(SCc2csc(-c3ccc(C)cc3)n2)nnc1-c1ccccc1OC	17	13	-4	-7	90*
N#Cc1nc(-c2ccc(OCc3ccc(Cl)cc3)cc2)oc1N1CCC(C(N)=O)CC1	-4	-3	0	4	-3
Cc1c(C(=N)C(C#N)C#N)c(=N)oc2c1ccc1ccccc12	70*	-1	.	.	.
CON=Cc1ccc(Sc2ccccc2N)c([N+](=O)[O-])c1	52*	.	.	-1	0
CCCCN1C(=N)N([C@@H](CN2CCC[C@H]2CN2C(N)=NC[C@@H]2Cc2ccccc2)C(C)C)C[C@H]1Cc1ccccc1	-27	-3	.	.	.
Cc1cc(=O)[nH]c(-n2nc(C)cc2C)n1	-11	3	4	2	-1
O=C(NN=Cc1ccc([N+](=O)[O-])s1)c1cncc(Br)c1	2	.	-11	25	99*
O=C(COC(=O)c1ccc([N+](=O)[O-])s1)NCc1ccccc1	-6	-13	5	10	7
